Bioassay records deposited in PubChem by National Center for Advancing Translational Sciences (NCATS).
This is a sample that favours compounds with a hit; in the whole collection about 21% have one here.
Cycloheximide cs – counter-screen for Shiga toxin inhibitors: cycloheximide protein synthesis inhibition; max response, %; cell reporter, cycloheximide protein synthesis inhibition counterscreen; AID 2314; 300,000 compounds, 12% hits; in the data active = max response mostly above about 13%, no sharp cut-off; inactive = mostly below about 14%; also: read at 38.3 µM for the half of the compounds with a filed dose; 0% is about no effect
Pf growth 48h – P. falciparum growth inhibition at 48 hours (one generation); P. falciparum luciferase growth in erythrocytes, 48 h; Potency, µM (titrated, usually from 28.7 µM), for the others: top-dose activity change, negative = inhibition, usual class: inhibitors; 310,000 compounds, 5.9% hits; also: potency is read from the fitted curve at half-maximal effect; % is scaled to controls: 0 for no effect and ±100 for the full control effect
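A one-generation exposure of luciferase-tagged malaria parasites in RPMI 1640/Albumax erythrocyte culture, 37 C and 5% CO2. Inhibition is inferred from decreased luminescence after adding detection reagent.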
Pf growth 96h – inhibits malaria parasite growth, 96 h. P. falciparum luciferase reporter growth, 96 h. Potency, µM (top dose mostly 28.7 µM), without a hit: at the top dose activity change, negative = inhibition, hits mostly inhibitors. 320,000 compounds, 6.9% hits. AID 504834; also: potency is read from the fitted curve at half-maximal effect; % is scaled to controls: 0 for no effect and ±100 for the full control effect
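Infected RBCs, 2% Hct / 0.05% parasitemia final; luciferase-reporter P. falciparum; cpd 96 h, 37 C, 5% CO2; luciferase detection reagent; luminescence.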
Shiga toxin inh – blocks Shiga toxin action in Vero cells. inhibition, % at 38.7 µM. 290,000 compounds, 9.2% hits. Vero cells, Shiga toxin protein synthesis inhibition reporter. AID 2315; in the data active = inhibition mostly above about 28%, no sharp cut-off; inactive = mostly below about 43%; also: 0% is about no effect
Active calls of the source: *; i = inactive; ? = inconclusive; . = no result given; [ ] = another dose, or the depositor's remark. Unless noted, calls follow the shape of the dose curve; as a rule, active = well fitted inhibition curve with a large enough effect; inconclusive = small, poorly fitted or top-dose-only effect, or another doubt; inactive = no such curve, though single readings can be large or run the other way.

SMILES	Cycloheximide cs	Pf growth 48h	Pf growth 96h	Shiga toxin inh
CC(NC(=O)C(=O)N1CCCCC1)C(c1cccs1)N1CCN(c2ccccc2F)CC1 (stereo not given)	4	?	1.3µM*	-3
COc1cc2c(cc1OC)C(c1ccccc1F)NCC2 (stereo not given)	-3	18%	?	.
Cc1cccc(CNCCc2c[nH]c3ccccc23)c1	-6	?	?	-16
O=C1CCCN1CC1CCCN(Cc2nc(COc3ccccc3)no2)C1 (stereo not given)	9	-3%	15µM*	-6
CN(C)CCCNc1oc(-c2ccc(Cl)cc2)nc1C#N	13	?	?	27
O=C(Nc1cccnc1)c1cc(-c2ccc(Cl)cc2)on1	40*	231%	91%	152*
N#CC(C#N)=Cc1c(N2CCN(c3ccccc3)CC2)nc2ccccn2c1=O	33*	.	?	82*
CCOc1cccc2cc(C(=O)NCc3ccccc3)c(=N)oc12	-2	0%	?	-7
Cc1cc2c(c(=O)o1)C1O[C@](c3ccsc3)(Cc3ccccc31)O2	-3	1.9µM*	?	i
Nc1ccc(-n2cc(-c3ccccc3)[nH]c2=S)cc1	33*	-11%	?	61*
Cn1c(=O)oc2cc(S(=O)(=O)NCCC(=O)NCc3ccc(F)cc3)ccc21	-9	4%	13µM*	19
C#Cc1ccc([C@H]2C=C(C(=O)OCC=C)O[C@@H](OCC)[C@@H]2CCCO)cc1	-2	-21%	?	-6
COc1cccc(C(=O)/C=C/Nc2ccc(S(=O)(=O)Nc3onc(C)c3C)cc2)c1	44*	38%	2%	63*
COc1cccc2cc(C(C)=O)oc12	-2	-9%	?	-5
CC(C)(Oc1ccc(Cl)cc1)C(=O)OCC(=O)NCCc1ccccc1	-1	6%	27%	-13
O=C1c2ccccc2CCC12N=NCC2c1ccc(Br)cc1 (stereo not given)	11	.	2.3µM*	-8
Cc1nonc1C(=O)N/N=C/c1ccncc1	29*	8%	8.3µM*	51*
CCOc1cc(/C=N\Nc2ncc(F)c(N3CCOCC3)n2)ccc1Oc1nc(Cl)ncc1F	42*	1.7µM*	1.9µM*	100*
COc1ccccc1-n1c(SCC(N)=O)nc2sc3c(c2c1=O)CCC3	10	7%	1%	22
O=C(CCSc1ccccc1)NC(=O)COC(=O)c1ccc(OC(F)F)cc1	-4	4%	-17%	-3
CCCn1c(NC(=O)c2ccccc2Br)nc2ccccc21	18*	?	?	72
CN(Cc1ccccc1)C(=O)c1nn2cccnc2c1Cl	2	13%[5.75 µM]	?	-5
CC(=O)c1ccc(NS(=O)(=O)Cc2ccc(Cl)cc2)cc1	6	4%	.	-10
N#Cc1c(N2C(=O)Nc3ccccc3N2O)sc2c1CCCC2	-6	43%	140%	-4
CCOc1ccc(NC(=O)c2ccc3c(=O)n4c(nc3c2)CCCCC4)cc1	-1	?	16%	11
SMILES	Cycloheximide cs	Pf growth 48h	Pf growth 96h	Shiga toxin inh
CCCNC(=O)COc1coc(CN2CCN(c3ccccc3F)CC2)cc1=O	12	2%	-9%	-1
COc1ccc(-c2cc(C(=O)NCC3CCCO3)c3cc(C)ccc3n2)cc1 (stereo not given)	18*	-9%	?	14
CCCCOCCCn1c(N)c(C(=O)OC(C)COC)c2nc3ccccc3nc21 (stereo not given)	-3	4.7µM*	?	-5
CCc1nc2ccccc2n1Cc1cc(=O)n2cc(C)ccc2n1	-1	-17%	1.7µM*	16
COc1ccc(C(=O)Nc2sc3c(c2C(N)=O)CCCC3)cc1OC	42*	.	.	60*
CC1CN(C(=O)COC(=O)Cc2c(F)cccc2Cl)CC(C)O1 (stereo not given)	.	-13%	-7%	.
COc1cc(CNCCc2ccc(S(N)(=O)=O)cc2)ccc1OCc1ccc(Cl)cc1	-4	8.3µM*	6.6µM*	11
O=C(CN(C(=O)C1CSC(=O)C1)c1cccc(F)c1)NCc1ccc2c(c1)OCO2 (stereo not given)	-7	-8%	?	-10
CC(C)(C)C1CCc2c(sc3nc(SCC(=O)O)nc(N)c23)C1 (stereo not given)	16*	31%	14%	34
CCC(c1nnc(SCC(=O)Nc2ccc(Cl)cc2C(F)(F)F)n1C1CCCCC1)N(C)C (stereo not given)	-1	?	?	48
CCN(C(=O)c1ccc(S(=O)(=O)N2CCOCC2)cc1)C1CCS(=O)(=O)C1 (stereo not given)	.	-2%	2%	.
N#Cc1ncc(Cc2ccccc2)nc1C#N	12	?	?	.
OCCC1CN(Cc2cnc(-c3ccc(Cl)cc3)nc2)CCN1C1CCCCC1 (stereo not given)	16*	10µM*	8%	28*
C=CCNC(=O)c1c(N)n(Cc2ccco2)c2nc3ccccc3nc12	-2	30%	35%	-9
